Several values for one entry are separate records, joined by “and”; a condition that tells them apart may be missing. Equal values may be shown once. Records with an inconclusive call do not appear. Entries that show only a call come without a potency. Activity calls are given as the source filed them. Calls come from the whole dose curve; as a rule, active = well fitted curve in the direction sought with a large enough effect; inconclusive = small, poorly fitted or top-dose-only effect, or another doubt; inactive = no such curve, though single readings can be large; an effect the other way counts as inactive or inconclusive.
Legend:
[1] = qHTS of pediatric cancer cell lines to identify multiple opportunities for drug repurposing: Confirmatory screen for NB1643 cells (AID 1347109); note: nearly all actives have a fitted effect of over 45% in size
How it was run: (§1)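 Cells (500-1,000/well) rested 5 h, then received compounds for 48 h; metabolically active cells were measured by CellTiter-Glo luminescence. Final concentrations spanned up to 46 µM (MIPE, 11-point) or 0.59 nM-46 µM (NPC, 8-point) in primary screens, 11-point in follow-ups.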

[2] = qHTS of pediatric cancer cell lines to identify multiple opportunities for drug repurposing: Confirmatory screen for A673 cells (AID 1347110);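 note: cells exposed to compound for 48 h before the viability read; nearly all actives have a fitted effect of over 65% in size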
How it was run: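 Forty-eight-hour viability assay. Follow-up compounds ran at 11-point dilutions; positive control bortezomib at 2.3 uM final, neutral control DMSO.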

[3] = qHTS of pediatric cancer cell lines to identify multiple opportunities for drug repurposing: Confirmatory screen for SK-N-MC cells (AID 1347111);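 note: cells exposed to compound for 48 h before the readout; nearly all actives have a fitted effect of over 70% in size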
How it was run: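 Seed 500-1,000 cells/well; rest 5 h at 37 degrees C. Pin-transfer compounds, 11-point titration. Incubate 48 h. Add CellTiter-Glo, 15 min RT, read luminescence.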

[4] = qHTS of pediatric cancer cell lines to identify multiple opportunities for drug repurposing: Confirmatory screen for BT-12 cells (AID 1347112); note: nearly all actives have a fitted effect of over 55% in size
How it was run: as §1

[5] = qHTS of pediatric cancer cell lines to identify multiple opportunities for drug repurposing: Confirmatory screen for LAN-5 cells (AID 1347113); note: nearly all actives have a fitted effect of over 65% in size
How it was run: as §1

[6] = qHTS of pediatric cancer cell lines to identify multiple opportunities for drug repurposing: Confirmatory screen for TC32 cells (AID 1347118);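 note: cells exposed to compound for 48 h before the read; nearly all actives have a fitted effect of over 65% in size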
How it was run: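 Luminescent CellTiter-Glo read-out of metabolically active TC32 cells after 48 h compound exposure. Primary: MIPE 11-point, 0.78 nM–46 µM; NPC 8-point, 0.59 nM–46 µM. Confirmatory: 11-point dilutions.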

[7] = qHTS of pediatric cancer cell lines to identify multiple opportunities for drug repurposing: Confirmatory screen for MG 63 (6-TG R) cells (AID 1347119); note: nearly all actives have a fitted effect of over 55% in size
How it was run: as §1

[8] = qHTS of pediatric cancer cell lines to identify multiple opportunities for drug repurposing: Confirmatory screen for control Hh wild type fibroblast cells (AID 1347121); note: nearly all actives have a fitted effect of over 70% in size
How it was run: as §1

[9] = qHTS of pediatric cancer cell lines to identify multiple opportunities for drug repurposing: Confirmatory screen for U-2 OS cells (AID 1347122); note: nearly all actives have a fitted effect of over 65% in size
How it was run: as §1

[10] = qHTS of pediatric cancer cell lines to identify multiple opportunities for drug repurposing: Confirmatory screen for Rh41 cells (AID 1347123); note: nearly all actives have a fitted effect of over 60% in size
How it was run: as §1
Potency is the fitted concentration of half-maximal effect.

SMILES | Potency [1] | Potency [2] | Potency [3] | Potency [4] | Potency [5] | Potency [6] | Potency [7] | Potency [8] | Potency [9] | Potency [10]
COc1cc(NCc2ccc3nc(N)nc(N)c3c2C)cc(OC)c1OC | 9.27 µM (active) | 3.29 µM (active) | 657 nM (active) | 3.29 µM (active) | 18.5 µM (active) | 585 nM (active) | 20.8 µM (active) | inactive | inactive | 
Nc1[nH]c(=O)ncc1F | inactive | inactive | inactive | inactive |  | inactive | inactive | inactive | inactive | inactive
CCOC(=O)[C@H](CCc1ccccc1)N[C@H]1CS[C@H](c2cccs2)CN(CC(=O)O)C1=O | inactive | 10.4 µM (active) | 9270 nM (active) | inactive | inactive | 8270 nM (active) | inactive | inactive | inactive | inactive
CCC(=O)O[C@]1(C(=O)SCF)[C@H](C)C[C@H]2[C@@H]3C[C@H](F)C4=CC(=O)C=C[C@]4(C)[C@@]3(F)[C@@H](O)C[C@@]21C | inactive | 1.04 µM (active) | inactive | inactive | inactive | inactive | inactive | inactive |  | inactive
CCC(=O)O[C@]1(C(=O)CCl)[C@@H](C)C[C@H]2[C@@H]3CCC4=CC(=O)C=C[C@]4(C)[C@@]3(F)[C@@H](O)C[C@@]21C | inactive | 20.8 µM (active) | inactive | inactive | inactive | inactive | inactive | inactive | inactive | 26.1 µM (active)
CCc1c2c(nc3ccc(OC(=O)N4CCC(N5CCCCC5)CC4)cc13)-c1cc3c(c(=O)n1C2)COC(=O)[C@]3(O)CC | 2.61 µM (active) | 1.17 µM (active) | 737 nM (active) |  | 2.93 µM (active) | 465 nM (active) | 1.85 µM (active) | inactive |  | 4.14 µM (active)
CC(C)NCC(O)c1ccc(NS(C)(=O)=O)cc1 (stereo unspecified) | inactive | inactive | inactive | inactive | inactive | inactive | inactive | inactive | inactive | inactive
CO[C@@]12[C@H](COC(N)=O)C3=C(C(=O)C(C)=C(N)C3=O)N1C[C@@H]1N[C@@H]12 | 1.04 µM (active) | 3.69 µM (active) | 2080 nM (active) | 16.5 µM (active) | 1.31 µM (active) | 465 nM (active) |  |  |  | 7.37 µM (active)
CC(C)(C)C(=O)OCOP(=O)(COCCn1cnc2c(N)ncnc21)OCOC(=O)C(C)(C)C | 8.27 µM (active) | 4.65 µM (active) | 329 nM (active) | 16.5 µM (active) | 9.27 µM (active) | 1170 nM (active) | 5.22 µM (active) |  | inactive | 20.8 µM (active)
CN(C)c1ccc(C(=C2C=CC(=[N+](C)C)C=C2)c2ccc(N(C)C)cc2)cc1 | 1.17 µM (active) | 1.47 µM (active) | 737 nM (active) | 2.33 µM (active) | 1.17 µM (active) | 928 nM (active) | 0.827 µM (active) | 1.04 µM (active) | 1.85 µM (active) | 0.522 µM (active)
COc1ccc(C(=O)CC(=O)c2ccc(C(C)(C)C)cc2)cc1 | inactive | inactive | 26100 nM (active) | inactive | inactive |  |  | inactive | inactive | inactive
CNCC[C@H](Oc1cccc2ccccc12)c1cccs1 | inactive | 14.7 µM (active) | 6570 nM (active) | inactive |  | 7370 nM (active) | 26.1 µM (active) | inactive | inactive | 
C[C@@H]1C[C@H]2[C@@H]3CCC4=CC(=O)C=C[C@]4(C)[C@@]3(Cl)[C@@H](O)C[C@]2(C)[C@@]1(OC(=O)c1ccco1)C(=O)CCl | 0.369 µM (active) | 2.61 µM (active) | 827 nM (active) | 5.85 µM (active) | 0.233 µM (active) | 928 nM (active) |  | inactive | 3.29 µM (active) | 1.04 µM (active)
COc1cc([C@@H]2c3cc4c(cc3[C@H](O)[C@H]3COC(=O)[C@H]23)OCO4)cc(OC)c1OC | 0.0329 µM (active) | 0.104 µM (active) | 32.9 nM (active) | 0.0522 µM (active) | 0.0827 µM (active) | 73.7 nM (active) | 0.0329 µM (active) | inactive | 0.0737 µM (active) | 
Cn1nnc2c(C(N)=O)ncn2c1=O | inactive | inactive | inactive | inactive | inactive | inactive | inactive | inactive | inactive | inactive
Nc1nc(N)c2nc(CNc3ccc(C(=O)NC(CCC(=O)O)C(=O)O)cc3)cnc2n1 (stereo unspecified) | inactive | 1.04 µM (active) | 329 nM (active) | 0.928 µM (active) | inactive | 329 nM (active) | inactive | inactive | inactive | inactive
O=NN(CCCl)C(=O)NC1CCCCC1 | inactive | inactive | inactive | inactive |  | inactive | inactive | inactive | inactive | inactive
Nc1nc(=S)c2[nH]cnc2[nH]1 | 5.85 µM (active) and 4.14 µM (active) | 2.61 µM (active) and 1.65 µM (active) | 11.7 µM (active) and 7.37 µM (active) |  | 2.93 µM (active) and 2.33 µM (active) | 1.17 µM (active) and 737 nM (active) | inactive | inactive | 1.04 µM (active) and 928 nM (active) | 14.7 µM (active) and 13.1 µM (active)
CCCCOc1ccc(CC(=O)NO)cc1 | inactive | inactive | inactive | inactive | inactive |  | inactive | inactive | inactive | 

Source: PubChem BioAssay (NCATS)
